How the values were obtained:
Test in all cases: DAPPL (digital affinity profiling via proximity ligation, sequencing); 10 mM Tris-HCl pH 7.5, 50 mM NaCl, 1 mM DTT, 4% glycerol, room temperature, 30 min; GST-TFs on glutathione beads, 16-mer random dsDNA library, 0.1% formaldehyde crosslink after washing; high values mean tight binding
FLI1 = biological target: T1, FLI1 (Homo sapiens, UniProt Q01543 1-452); details: protein: recombinant; tags: N-terminal GST; dsDNA, one strand shown
T1 sequence: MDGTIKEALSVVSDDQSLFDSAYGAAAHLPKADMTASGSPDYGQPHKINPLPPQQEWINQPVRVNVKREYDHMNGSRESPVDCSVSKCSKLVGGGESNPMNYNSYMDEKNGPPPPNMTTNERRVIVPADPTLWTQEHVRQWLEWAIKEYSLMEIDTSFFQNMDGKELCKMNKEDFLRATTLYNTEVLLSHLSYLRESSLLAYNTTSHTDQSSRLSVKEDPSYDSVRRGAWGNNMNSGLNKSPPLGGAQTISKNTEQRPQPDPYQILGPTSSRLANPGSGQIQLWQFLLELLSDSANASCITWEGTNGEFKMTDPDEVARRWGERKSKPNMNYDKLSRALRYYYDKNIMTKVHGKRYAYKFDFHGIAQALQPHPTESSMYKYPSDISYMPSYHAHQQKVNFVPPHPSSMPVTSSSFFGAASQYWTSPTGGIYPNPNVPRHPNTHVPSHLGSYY
Outline: (§1)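 Human transcription factors carrying a GST fusion were produced in yeast, bound to glutathione beads, tagged with DNA barcodes and pooled together with a tag-only sample. Each pool was held with 200 nmole of a random double-stranded 16-mer DNA library in Tris/NaCl/DTT/glycerol buffer for 30 min at room temperature, then washed, crosslinked in 0.1% formaldehyde, proximity-ligated with BsaI/T4 ligase (1 h, 37 °C), PCR-amplified and sequenced on an Illumina NextSeq500. Binding signal is the read frequency of each hexamer for a given factor divided by its frequency in the tag-only sample.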

ELK1 = biological target: T2, ELK1 (Homo sapiens, UniProt P19419 1-428); details: protein: recombinant; tags: N-terminal GST; dsDNA, one strand shown
T2 sequence: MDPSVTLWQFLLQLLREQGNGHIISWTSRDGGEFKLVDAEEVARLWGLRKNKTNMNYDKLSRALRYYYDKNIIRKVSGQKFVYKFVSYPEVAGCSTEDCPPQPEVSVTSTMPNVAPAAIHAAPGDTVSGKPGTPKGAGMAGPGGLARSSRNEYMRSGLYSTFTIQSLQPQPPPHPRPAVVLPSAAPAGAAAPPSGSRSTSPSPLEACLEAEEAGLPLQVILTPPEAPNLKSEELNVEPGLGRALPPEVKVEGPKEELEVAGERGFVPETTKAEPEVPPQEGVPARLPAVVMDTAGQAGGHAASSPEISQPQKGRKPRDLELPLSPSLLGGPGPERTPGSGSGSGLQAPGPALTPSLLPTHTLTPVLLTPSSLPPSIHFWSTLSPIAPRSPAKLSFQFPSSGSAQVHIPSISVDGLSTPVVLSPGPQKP
Outline: as §1

GABPA = biological target: T3, GABPA (Homo sapiens, UniProt Q06546 1-454); details: protein: recombinant; tags: N-terminal GST; dsDNA, one strand shown
T3 sequence: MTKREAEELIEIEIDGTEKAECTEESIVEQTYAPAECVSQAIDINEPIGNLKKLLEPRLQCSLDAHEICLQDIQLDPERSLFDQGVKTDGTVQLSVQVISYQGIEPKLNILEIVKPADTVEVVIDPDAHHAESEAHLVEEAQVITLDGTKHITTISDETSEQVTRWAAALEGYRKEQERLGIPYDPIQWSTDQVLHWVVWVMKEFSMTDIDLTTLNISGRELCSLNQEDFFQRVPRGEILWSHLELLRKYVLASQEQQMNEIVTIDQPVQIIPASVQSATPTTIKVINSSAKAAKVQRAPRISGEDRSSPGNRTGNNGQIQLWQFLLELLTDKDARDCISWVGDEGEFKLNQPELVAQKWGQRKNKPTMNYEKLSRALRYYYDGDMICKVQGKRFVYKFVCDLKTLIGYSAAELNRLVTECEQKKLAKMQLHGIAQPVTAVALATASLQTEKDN
Outline: as §1

ERG = biological target: T4, ERG (Homo sapiens, UniProt P11308 1-479); details: protein: recombinant; tags: N-terminal GST; dsDNA, one strand shown
T4 sequence: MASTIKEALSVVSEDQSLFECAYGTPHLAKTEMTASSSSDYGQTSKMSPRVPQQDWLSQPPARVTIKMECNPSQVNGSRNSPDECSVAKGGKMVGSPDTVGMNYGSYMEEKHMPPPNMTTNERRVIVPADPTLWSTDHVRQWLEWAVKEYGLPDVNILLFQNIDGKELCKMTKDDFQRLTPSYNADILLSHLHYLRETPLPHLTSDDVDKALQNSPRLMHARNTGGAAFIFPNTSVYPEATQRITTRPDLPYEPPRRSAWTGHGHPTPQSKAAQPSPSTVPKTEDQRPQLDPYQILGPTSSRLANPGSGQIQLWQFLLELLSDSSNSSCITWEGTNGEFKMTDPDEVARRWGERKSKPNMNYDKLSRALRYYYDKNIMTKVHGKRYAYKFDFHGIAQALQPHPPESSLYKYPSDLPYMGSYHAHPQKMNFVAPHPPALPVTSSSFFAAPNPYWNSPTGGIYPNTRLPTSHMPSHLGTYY
Outline: as §1

ELF1 = ELF1 (Homo sapiens, UniProt P32519 1-619); details: protein: recombinant; tags: N-terminal GST; dsDNA, one strand shown
ELF1, sequence (P32519 whole entry): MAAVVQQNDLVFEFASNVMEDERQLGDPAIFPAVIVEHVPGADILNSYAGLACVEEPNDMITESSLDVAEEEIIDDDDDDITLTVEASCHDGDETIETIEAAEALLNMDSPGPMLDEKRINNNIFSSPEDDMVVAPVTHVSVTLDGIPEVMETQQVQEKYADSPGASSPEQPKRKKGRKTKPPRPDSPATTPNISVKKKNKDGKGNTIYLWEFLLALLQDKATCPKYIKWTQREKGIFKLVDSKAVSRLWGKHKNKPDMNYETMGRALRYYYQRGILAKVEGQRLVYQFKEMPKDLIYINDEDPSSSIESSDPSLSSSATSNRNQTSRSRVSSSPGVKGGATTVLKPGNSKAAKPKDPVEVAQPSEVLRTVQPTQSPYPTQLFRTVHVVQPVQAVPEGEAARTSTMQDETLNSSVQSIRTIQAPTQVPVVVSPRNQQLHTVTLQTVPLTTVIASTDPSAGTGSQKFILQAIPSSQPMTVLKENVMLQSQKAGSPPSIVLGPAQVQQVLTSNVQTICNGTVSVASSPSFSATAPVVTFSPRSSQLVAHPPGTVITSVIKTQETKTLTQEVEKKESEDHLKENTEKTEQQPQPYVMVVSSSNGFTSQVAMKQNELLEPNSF
Outline: as §1

EHF = biological target: T5, EHF (Homo sapiens, UniProt Q9NZC4 1-300); details: protein: recombinant; tags: N-terminal GST; dsDNA, one strand shown
T5 sequence: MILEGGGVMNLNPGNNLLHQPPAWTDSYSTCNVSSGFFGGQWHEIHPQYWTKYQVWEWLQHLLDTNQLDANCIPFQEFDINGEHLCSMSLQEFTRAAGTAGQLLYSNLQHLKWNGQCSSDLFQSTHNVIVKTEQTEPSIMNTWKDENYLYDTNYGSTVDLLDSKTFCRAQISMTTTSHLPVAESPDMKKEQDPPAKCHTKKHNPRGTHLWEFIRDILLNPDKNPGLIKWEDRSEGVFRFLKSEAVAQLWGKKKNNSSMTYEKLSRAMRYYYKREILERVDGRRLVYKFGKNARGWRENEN
Outline: as §1

SPI1 = SPI1 (Homo sapiens, UniProt P17947 1-270); details: protein: recombinant; tags: N-terminal GST; dsDNA, one strand shown
Outline: as §1

SPIB = SPIB (Homo sapiens, UniProt Q01892 1-262); details: protein: recombinant; tags: N-terminal GST; dsDNA, one strand shown
SPIB, sequence (Q01892 whole entry): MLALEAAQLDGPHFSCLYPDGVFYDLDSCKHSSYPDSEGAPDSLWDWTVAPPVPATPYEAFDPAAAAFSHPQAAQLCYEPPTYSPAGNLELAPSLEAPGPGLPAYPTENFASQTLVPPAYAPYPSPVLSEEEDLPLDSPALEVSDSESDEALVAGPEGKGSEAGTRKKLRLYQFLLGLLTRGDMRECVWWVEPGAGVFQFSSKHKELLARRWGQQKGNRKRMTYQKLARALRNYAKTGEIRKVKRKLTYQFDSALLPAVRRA
Outline: as §1

ELK3 = biological target: T6, ELK3 (Homo sapiens, UniProt P41970 1-407); details: protein: recombinant; tags: N-terminal GST; dsDNA, one strand shown
T6 sequence: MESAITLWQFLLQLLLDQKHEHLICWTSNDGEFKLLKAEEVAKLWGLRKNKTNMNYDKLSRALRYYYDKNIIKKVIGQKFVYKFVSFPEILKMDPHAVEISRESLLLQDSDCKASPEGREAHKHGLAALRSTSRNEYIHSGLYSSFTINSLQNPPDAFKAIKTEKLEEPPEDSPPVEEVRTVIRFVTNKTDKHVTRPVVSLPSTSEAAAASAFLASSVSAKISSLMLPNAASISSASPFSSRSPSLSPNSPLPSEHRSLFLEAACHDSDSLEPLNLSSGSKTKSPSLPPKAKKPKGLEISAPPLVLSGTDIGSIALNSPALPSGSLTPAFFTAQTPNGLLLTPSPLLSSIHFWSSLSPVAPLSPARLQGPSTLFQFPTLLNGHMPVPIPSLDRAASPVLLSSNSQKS
Outline: as §1

FEV = biological target: T7, FEV (Homo sapiens, UniProt Q99581 1-238); details: protein: recombinant; tags: N-terminal GST; dsDNA, one strand shown
T7 sequence: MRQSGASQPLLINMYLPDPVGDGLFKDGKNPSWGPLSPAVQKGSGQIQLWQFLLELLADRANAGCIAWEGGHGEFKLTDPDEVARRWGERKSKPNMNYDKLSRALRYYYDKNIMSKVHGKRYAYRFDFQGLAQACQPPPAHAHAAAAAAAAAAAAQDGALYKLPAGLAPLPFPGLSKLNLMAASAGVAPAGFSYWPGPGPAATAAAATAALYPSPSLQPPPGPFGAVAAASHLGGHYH
Outline: as §1

ETV5 = ETV5 (Homo sapiens, UniProt P41161 1-510); details: protein: recombinant; tags: N-terminal GST; dsDNA, one strand shown
ETV5, sequence (P41161 whole entry): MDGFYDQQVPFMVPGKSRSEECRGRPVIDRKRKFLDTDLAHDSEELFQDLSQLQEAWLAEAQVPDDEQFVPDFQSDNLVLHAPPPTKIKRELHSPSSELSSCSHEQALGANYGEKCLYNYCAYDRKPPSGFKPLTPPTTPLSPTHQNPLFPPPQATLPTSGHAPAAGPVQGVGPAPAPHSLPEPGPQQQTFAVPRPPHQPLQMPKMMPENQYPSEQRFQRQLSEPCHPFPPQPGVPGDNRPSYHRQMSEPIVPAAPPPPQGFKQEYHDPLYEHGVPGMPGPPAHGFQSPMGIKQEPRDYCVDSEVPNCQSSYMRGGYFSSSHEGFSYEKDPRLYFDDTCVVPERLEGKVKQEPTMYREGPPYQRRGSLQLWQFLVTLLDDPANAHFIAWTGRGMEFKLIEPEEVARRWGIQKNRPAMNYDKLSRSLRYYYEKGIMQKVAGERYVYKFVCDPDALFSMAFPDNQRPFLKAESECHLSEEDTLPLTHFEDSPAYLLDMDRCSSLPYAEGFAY
Outline: as §1

HSF1 = HSF1 (Homo sapiens, UniProt Q00613 1-529); details: protein: recombinant; tags: N-terminal GST; chain copies: 3; dsDNA, one strand shown
HSF1, sequence (Q00613 whole entry): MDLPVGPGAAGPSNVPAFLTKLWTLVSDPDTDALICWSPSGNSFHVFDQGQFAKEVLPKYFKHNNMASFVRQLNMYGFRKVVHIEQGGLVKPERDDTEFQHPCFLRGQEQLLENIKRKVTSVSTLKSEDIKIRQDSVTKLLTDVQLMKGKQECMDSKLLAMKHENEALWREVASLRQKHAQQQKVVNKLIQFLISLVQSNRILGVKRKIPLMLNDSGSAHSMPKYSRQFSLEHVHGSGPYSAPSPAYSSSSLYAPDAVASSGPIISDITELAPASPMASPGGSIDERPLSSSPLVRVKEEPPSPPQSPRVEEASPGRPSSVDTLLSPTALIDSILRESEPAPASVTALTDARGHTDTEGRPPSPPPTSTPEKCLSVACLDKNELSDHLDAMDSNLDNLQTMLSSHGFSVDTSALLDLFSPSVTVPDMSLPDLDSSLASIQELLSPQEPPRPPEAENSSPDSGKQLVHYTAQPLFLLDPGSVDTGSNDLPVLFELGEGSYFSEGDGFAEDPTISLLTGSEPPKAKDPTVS
Outline: as §1

SPIC = biological target: T8, SPIC (Homo sapiens, UniProt Q8N5J4 1-248); details: protein: recombinant; tags: N-terminal GST; dsDNA, one strand shown
T8 sequence: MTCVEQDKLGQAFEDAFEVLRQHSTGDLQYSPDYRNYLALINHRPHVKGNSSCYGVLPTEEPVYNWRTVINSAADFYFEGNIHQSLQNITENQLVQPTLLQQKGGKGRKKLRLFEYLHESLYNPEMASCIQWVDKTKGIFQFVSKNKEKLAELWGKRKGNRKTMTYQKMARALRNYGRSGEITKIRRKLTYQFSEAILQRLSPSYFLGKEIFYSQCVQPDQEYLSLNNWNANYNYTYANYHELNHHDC
Outline: as §1

ELF4 = ELF4 (Homo sapiens, UniProt Q99607 1-663); details: protein: recombinant; tags: N-terminal GST; dsDNA, one strand shown
ELF4, sequence (Q99607 whole entry): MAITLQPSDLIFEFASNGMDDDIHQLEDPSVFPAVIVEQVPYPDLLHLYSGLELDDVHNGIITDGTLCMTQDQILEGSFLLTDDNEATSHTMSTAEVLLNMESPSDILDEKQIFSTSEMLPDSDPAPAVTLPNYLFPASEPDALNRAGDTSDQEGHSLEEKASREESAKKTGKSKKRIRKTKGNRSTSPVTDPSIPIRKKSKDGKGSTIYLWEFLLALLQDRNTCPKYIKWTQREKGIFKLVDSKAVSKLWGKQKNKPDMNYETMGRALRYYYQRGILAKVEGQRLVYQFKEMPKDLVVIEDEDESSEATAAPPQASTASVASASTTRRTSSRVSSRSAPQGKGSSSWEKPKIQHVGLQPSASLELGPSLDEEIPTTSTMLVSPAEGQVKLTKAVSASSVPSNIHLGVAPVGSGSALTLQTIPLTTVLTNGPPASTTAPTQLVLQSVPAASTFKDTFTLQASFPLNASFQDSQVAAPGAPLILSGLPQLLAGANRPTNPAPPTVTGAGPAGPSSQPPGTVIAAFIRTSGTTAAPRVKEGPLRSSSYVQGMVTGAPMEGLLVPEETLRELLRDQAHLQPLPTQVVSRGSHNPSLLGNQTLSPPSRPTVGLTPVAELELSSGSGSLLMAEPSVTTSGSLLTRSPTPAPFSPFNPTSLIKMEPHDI
Outline: as §1

ELK4 = biological target: T9, ELK4 (Homo sapiens, UniProt P28324-2 1-405); details: protein: recombinant; tags: N-terminal GST; dsDNA, one strand shown
T9 sequence: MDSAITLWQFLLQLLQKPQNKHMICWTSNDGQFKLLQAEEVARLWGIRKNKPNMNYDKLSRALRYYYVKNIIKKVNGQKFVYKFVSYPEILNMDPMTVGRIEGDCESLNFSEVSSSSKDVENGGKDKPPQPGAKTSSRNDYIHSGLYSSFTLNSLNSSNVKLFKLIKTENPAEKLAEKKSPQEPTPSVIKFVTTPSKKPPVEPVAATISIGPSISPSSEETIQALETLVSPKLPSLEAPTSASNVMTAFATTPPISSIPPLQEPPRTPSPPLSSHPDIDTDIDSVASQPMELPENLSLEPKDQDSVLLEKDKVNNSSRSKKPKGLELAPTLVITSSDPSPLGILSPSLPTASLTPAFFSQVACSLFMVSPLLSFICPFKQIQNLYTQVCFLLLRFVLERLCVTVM
Outline: as §1

ETV2 = biological target: T10, ETV2 (Homo sapiens, UniProt O00321 1-342); details: protein: recombinant; tags: N-terminal GST; dsDNA, one strand shown
T10 sequence: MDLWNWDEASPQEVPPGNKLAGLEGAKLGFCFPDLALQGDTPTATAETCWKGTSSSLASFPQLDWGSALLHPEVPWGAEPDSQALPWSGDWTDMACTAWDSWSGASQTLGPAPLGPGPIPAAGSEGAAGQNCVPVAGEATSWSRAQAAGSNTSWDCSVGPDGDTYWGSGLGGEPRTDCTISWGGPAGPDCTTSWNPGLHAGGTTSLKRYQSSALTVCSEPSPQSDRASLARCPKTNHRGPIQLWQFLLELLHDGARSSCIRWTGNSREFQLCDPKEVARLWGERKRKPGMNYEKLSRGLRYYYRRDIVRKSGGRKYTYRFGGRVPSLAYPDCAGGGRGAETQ
Outline: as §1

CRX = CRX (Homo sapiens, UniProt O43186 1-299); details: protein: recombinant; tags: N-terminal GST; dsDNA, one strand shown
CRX, sequence (O43186 whole entry): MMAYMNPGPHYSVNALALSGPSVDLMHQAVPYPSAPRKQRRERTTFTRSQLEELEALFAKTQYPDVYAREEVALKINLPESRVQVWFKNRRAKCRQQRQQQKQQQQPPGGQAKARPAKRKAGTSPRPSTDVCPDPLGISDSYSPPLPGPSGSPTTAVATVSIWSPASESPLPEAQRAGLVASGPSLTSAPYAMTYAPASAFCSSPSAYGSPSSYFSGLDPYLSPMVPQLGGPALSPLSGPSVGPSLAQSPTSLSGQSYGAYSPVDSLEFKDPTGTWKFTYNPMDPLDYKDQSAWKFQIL
Outline: as §1

ETV1 = ETV1 (Homo sapiens, UniProt P50549 1-477); details: protein: recombinant; tags: N-terminal GST; dsDNA, one strand shown
ETV1, sequence (P50549 whole entry): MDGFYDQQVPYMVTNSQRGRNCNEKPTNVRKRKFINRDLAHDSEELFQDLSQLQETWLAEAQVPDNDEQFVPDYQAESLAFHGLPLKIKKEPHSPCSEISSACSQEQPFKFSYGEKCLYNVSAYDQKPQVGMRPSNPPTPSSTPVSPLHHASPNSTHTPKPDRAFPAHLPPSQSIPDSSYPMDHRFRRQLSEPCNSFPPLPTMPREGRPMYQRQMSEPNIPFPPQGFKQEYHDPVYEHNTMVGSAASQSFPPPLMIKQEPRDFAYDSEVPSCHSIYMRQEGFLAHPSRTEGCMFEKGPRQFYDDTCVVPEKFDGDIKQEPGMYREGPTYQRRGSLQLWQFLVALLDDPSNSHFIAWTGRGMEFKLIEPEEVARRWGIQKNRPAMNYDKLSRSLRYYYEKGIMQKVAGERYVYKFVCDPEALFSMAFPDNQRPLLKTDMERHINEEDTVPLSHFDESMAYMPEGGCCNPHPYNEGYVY
Outline: as §1

Sequence | binding signal (FLI1) | binding signal (ELK1) | binding signal (GABPA) | binding signal (ERG) | binding signal (ELF1) | binding signal (EHF) | binding signal (SPI1) | binding signal (SPIB) | binding signal (ELK3) | binding signal (FEV) | binding signal (ETV5) | binding signal (HSF1) | binding signal (SPIC) | binding signal (ELF4) | binding signal (ELK4) | binding signal (ETV2) | binding signal (CRX) | binding signal (ETV1)
TCTGTA | 1.23 fold enrichment (6-mer frequency, TF over GST control) | 1.19 fold enrichment (6-mer frequency, TF over GST control) | 1.2 fold enrichment (6-mer frequency, TF over GST control) | 1.11 fold enrichment (6-mer frequency, TF over GST control) | 1.18 fold enrichment (6-mer frequency, TF over GST control) | 1.15 fold enrichment (6-mer frequency, TF over GST control) | 1.16 fold enrichment (6-mer frequency, TF over GST control) | 1.19 fold enrichment (6-mer frequency, TF over GST control) | 1.2 fold enrichment (6-mer frequency, TF over GST control) | 1.24 fold enrichment (6-mer frequency, TF over GST control) | 1.19 fold enrichment (6-mer frequency, TF over GST control) | 1.31 fold enrichment (6-mer frequency, TF over GST control) | 1.39 fold enrichment (6-mer frequency, TF over GST control) | 1.18 fold enrichment (6-mer frequency, TF over GST control) | 1.3 fold enrichment (6-mer frequency, TF over GST control) | 1.28 fold enrichment (6-mer frequency, TF over GST control) | 1.34 fold enrichment (6-mer frequency, TF over GST control) | 1.28 fold enrichment (6-mer frequency, TF over GST control)
AGCCTA | 1.06 fold enrichment (6-mer frequency, TF over GST control) | 1.05 fold enrichment (6-mer frequency, TF over GST control) | 1.12 fold enrichment (6-mer frequency, TF over GST control) | 1.08 fold enrichment (6-mer frequency, TF over GST control) | 1.1 fold enrichment (6-mer frequency, TF over GST control) | 1.04 fold enrichment (6-mer frequency, TF over GST control) | 1.02 fold enrichment (6-mer frequency, TF over GST control) | 1.02 fold enrichment (6-mer frequency, TF over GST control) | 1.12 fold enrichment (6-mer frequency, TF over GST control) | 1.01 fold enrichment (6-mer frequency, TF over GST control) | 1.09 fold enrichment (6-mer frequency, TF over GST control) | 1.21 fold enrichment (6-mer frequency, TF over GST control) | 1.13 fold enrichment (6-mer frequency, TF over GST control) | 1.09 fold enrichment (6-mer frequency, TF over GST control) | 1.17 fold enrichment (6-mer frequency, TF over GST control) | 1.12 fold enrichment (6-mer frequency, TF over GST control) | 1.52 fold enrichment (6-mer frequency, TF over GST control) | 1.12 fold enrichment (6-mer frequency, TF over GST control)

— PMC7862700, “An all-to-all approach to the identification of sequence-specific readers for epigenetic DNA modifications on cytosine”
